Several values for one entry are separate records, joined by “and”; a condition that tells them apart may be missing. Identical values can stand only once. Records with an inconclusive call do not appear. Activity calls are given as the source filed them. Unless noted, calls come from the whole dose curve; as a rule, active = well fitted curve in the direction sought with a large enough effect in the repeat runs; inconclusive = weak or mixed curves; inactive = no such curve, though single readings can be large; an effect the other way counts as inactive or inconclusive.

Results on four compounds are retold here after PubChem BioAssay (Tox21).

A short description of assay [1]: qHTS assay to identify small molecule antagonists of the TGF-beta/Smad signaling pathway - cell viability counter screen (AID 1346824). Note: nearly all actives have a fitted effect of over 50% in size. Put shortly: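 Cytotoxicity counter-screen run in the same wells as the beta-lactamase Smad reporter read: CellTiter-Glo luminescence after 30 min at room temperature. HEK 293T SBE-bla cells had 5 hr compound exposure at 37 C with TGF-beta1 (0.25 ng/mL stock).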
Background: In qHTS, concentration-response curves come from the screen itself.

Assay [2] can be described thus: qHTS assay to identify small molecule agonists of the TGF-beta/Smad signaling pathway - cell viability counter screen (AID 1346829). Note: top concentration of the series differs between compounds; nearly all actives have a fitted effect of over 45% in size. Put shortly: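 Cytotoxicity counter screen: CellTiter-Glo luminescence (30 min, room temperature) measured in the SBE-bla HEK 293T reporter wells after 5 hr compound treatment at 37 C and the 2 hr substrate step.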
Assay [3] in a line: qHTS assay to identify small molecule agonists of the TGF-beta/Smad signaling pathway (AID 1346859; active = well fitted activation curve with a large enough effect in the signal ratio in the repeat runs, not every such curve was filed as active; the % refers to the signal ratio; note: series mostly up to about 77 µM). Put shortly:
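SBE-bla HEK 293T, 4,000 cells/well, plated o/n; cpd in DMSO, 5 hr, 37 C/5% CO2; B/G FRET substrate 2 hr RT; ex 405, em 460/530 nm.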

The target of assay [4] is Thyrotropin-releasing hormone receptor (Homo sapiens) (UniProt P34981). Kind of assay: qHTS assay to identify small molecule antagonists of the thyrotropin-releasing hormone receptor (TRHR) signaling pathway (AID 1346877; active = well fitted inhibition curve with a large enough effect in the repeat runs, not every such curve was filed as active; note: series mostly up to about 51 µM). Put shortly: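 HEK293/TRHR cells, 18 h, 37 °C; Ca2+ dye 2 h; cpd 5 min RT; TRH 1 nM final; fluorescence read 3 min, 1 s intervals; 15 concs, triplicate.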

For assay [5] the target is unchanged. Briefly: qHTS assay to identify small molecule agonists of the thyrotropin-releasing hormone receptor (TRHR) signaling pathway (AID 1346891; calls by dose curve; note: series mostly up to about 58 µM). Put shortly:
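Intracellular calcium rise, read as fluorescence every second for 3 min, served as the agonist signal in dye-loaded HEK293 cells expressing TRHR; each compound ran at 15 concentrations in triplicate.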

A short description of assay [6]: Human pregnane X receptor (PXR) small molecule agonists, qHTS cell viability counter screen (AID 1346977). Note: nearly all actives have a fitted effect of over 50% in size. Note: potency is the fitted concentration of half-maximal effect. Put shortly:
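PXR-Luc HepG2, 2,000 cells/well, 5% charcoal-stripped FBS; 5hr settle; cpd 24hr, 37C/5% CO2; CellTiter-Fluor at 23hr, read 1hr later (fluorescence).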

Assay [7] is described as follows: Caspase-3/7 induction in HepG2 cells by small molecules, qHTS assay (AID 1346978). Note: nearly all actives have a fitted effect of over 15% in size. Note: potency is the fitted concentration of half-maximal effect. Put shortly: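 Caspase-3/7 induction was measured by Caspase-Glo 3/7 luminescence (30 min, room temperature) after a 17 hr compound exposure of wild-type HepG2 cells seeded at 2,000 per well and pre-incubated 5 hr.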
Assay [8] is described as follows: Caspase-3/7 induction in CHO-K1 cells by small molecules, qHTS assay (AID 1346980). Note: nearly all actives have a fitted effect of over 15% in size. Put shortly:
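Luminescent Caspase-Glo 3/7 read (30min, room temperature) quantified apoptosis induction. Cells were wild-type CHO-K1, treated with compound for 17hr at 37 C and 5% CO2.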

A short description of assay [9]: Caspase-3/7 induction in HepG2 cells by small molecules, qHTS cell viability counter screen (AID 1346981). Note: nearly all actives have a fitted effect of over 30% in size. Note: potency is the fitted concentration of half-maximal effect. Put shortly:
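Fluorescence read-out of live-cell protease activity (CellTiter-Fluor) after 1 hr with reagent. This was measured in the same wells as the caspase-3/7 luminescence, on HepG2 cells exposed to DMSO-dissolved compounds for 16 hr at 37 C.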

Assay [10] deals with Nuclear receptor subfamily 1 group I member 2 (Homo sapiens) (UniProt O75469). Kind of assay: Human pregnane X receptor (PXR) small molecule agonists, qHTS assay (AID 1346982). Note: nearly all actives have a fitted effect of over 35% in size. Put shortly: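 HepG2 PXR-Luc reporter line, 5% charcoal-stripped FBS; 5 hr pre-incubation, compound (DMSO) 24 hr at 37 C/5% CO2; ONE-Glo 30 min RT; luminescence read-out.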
Assay [11] deals with Cytochrome P450 2D6 (Homo sapiens) (UniProt P10635). Briefly: Cytochrome P450 Family 2 Subfamily D Member 6 (CYP2D6) small molecule antagonists: luciferase reporter qHTS assay (AID 1671196). Note: series mostly up to about 120 µM; nearly all actives have a fitted effect of over 50% in size. Put shortly:
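Luminogenic proluciferin substrate, CYP2D6 enzyme; 10 min RT preincubation with compound, NADPH regeneration system added, 1 h RT. Stop/detection reagent, 20 min RT, luminescence read (RLU). Signal proportional to CYP activity.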
On the technique in general: A reporter such as luciferase makes a cellular process visible.

Assay [12] deals with Cytochrome P450 2C19 (Homo sapiens) (UniProt P33261). Briefly: Cytochrome P450 Family 2 Subfamily C Member 19 (CYP2C19) small molecule antagonists: luciferase reporter qHTS assay (AID 1671197). Note: nearly all actives have a fitted effect of over 65% in size. Note: potency is the fitted concentration of half-maximal effect. Put shortly:
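Luminescent readout of CYP2C19 activity: luciferin product detected 20 min after adding detection reagent. Before that, compound and enzyme-substrate mix preincubated 10 min at room temperature; NADPH-regenerating system started a 1 h, 37C reaction. Ketoconazole as positive control.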

In assay [13] the target is Cytochrome P450 2C9 (Homo sapiens) (UniProt P11712). Kind of assay: Cytochrome P450 Family 2 Subfamily C Member 9 (CYP2C9) small molecule antagonists: luciferase reporter qHTS assay (AID 1671198). Note: nearly all actives have a fitted effect of over 50% in size. Note: potency is the fitted concentration of half-maximal effect. Put shortly:
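Enzyme-substrate mix preincubated with compound 10 min at room temperature; reaction started with NADPH regeneration solution, 1 h 37C. Luminescent luciferin product read after 20 min detection reagent.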

Assay [14] can be described thus: qHTS assay to identify small molecule antagonists of the progesterone receptor (PR) signaling pathway - cell viability counter screen (AID 1346798). Note: nearly all actives have a fitted effect of over 50% in size. Note: potency is the fitted concentration of half-maximal effect. Put shortly:
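HEK293T PR-UAS-bla, 2% charcoal-stripped FBS; 4 hr pre-plate; cpd + R5020, 16 h 37C; LiveBLAzer read first; then CellTiter-Glo 30 min RT, luminescence.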

The nature of assay [15]: qHTS assay to identify small molecule agonists of the progesterone receptor (PR) signaling pathway - cell viability counter screen (AID 1346799; calls by dose curve; note: nearly all actives have a fitted effect of over 45% in size; note: potency is the fitted concentration of half-maximal effect). Put shortly: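 Luminescence from CellTiter-Glo, added after the beta-lactamase FRET read in the same wells, gave cytotoxicity in PR-UAS-bla HEK293T cells treated with compounds for 16 hr at 37C.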
Assay [16] in a line: Caspase-3/7 induction in CHO-K1 cells by small molecules, qHTS cell viability counter screen (AID 1346979). Note: nearly all actives have a fitted effect of over 35% in size. Note: potency is the fitted concentration of half-maximal effect. Put shortly: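 Cells (CHO-K1, wild type) are plated at 1,500 per well and incubated 5hr. Test compounds in DMSO are then pinned in, followed by 16hr at 37C and 5% CO2. Viability is read by CellTiter-Fluor fluorescence after 1hr.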

Chain of Cytochrome P450 2C19 (Homo sapiens) (P33261 whole entry, looked up): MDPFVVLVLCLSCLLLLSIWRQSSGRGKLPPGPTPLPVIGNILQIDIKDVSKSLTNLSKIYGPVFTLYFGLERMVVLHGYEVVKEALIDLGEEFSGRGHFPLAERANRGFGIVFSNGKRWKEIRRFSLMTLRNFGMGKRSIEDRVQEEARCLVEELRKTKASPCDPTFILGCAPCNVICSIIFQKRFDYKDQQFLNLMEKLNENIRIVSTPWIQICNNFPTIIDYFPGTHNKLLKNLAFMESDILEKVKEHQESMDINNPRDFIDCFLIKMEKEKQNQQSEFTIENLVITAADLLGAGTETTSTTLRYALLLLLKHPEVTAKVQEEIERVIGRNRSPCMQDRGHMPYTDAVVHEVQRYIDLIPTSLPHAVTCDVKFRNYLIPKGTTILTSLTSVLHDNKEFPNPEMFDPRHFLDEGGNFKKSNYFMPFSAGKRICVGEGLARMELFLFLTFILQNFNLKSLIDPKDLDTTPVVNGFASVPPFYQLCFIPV
Chain of Cytochrome P450 2D6 (Homo sapiens) (P10635 whole entry, looked up): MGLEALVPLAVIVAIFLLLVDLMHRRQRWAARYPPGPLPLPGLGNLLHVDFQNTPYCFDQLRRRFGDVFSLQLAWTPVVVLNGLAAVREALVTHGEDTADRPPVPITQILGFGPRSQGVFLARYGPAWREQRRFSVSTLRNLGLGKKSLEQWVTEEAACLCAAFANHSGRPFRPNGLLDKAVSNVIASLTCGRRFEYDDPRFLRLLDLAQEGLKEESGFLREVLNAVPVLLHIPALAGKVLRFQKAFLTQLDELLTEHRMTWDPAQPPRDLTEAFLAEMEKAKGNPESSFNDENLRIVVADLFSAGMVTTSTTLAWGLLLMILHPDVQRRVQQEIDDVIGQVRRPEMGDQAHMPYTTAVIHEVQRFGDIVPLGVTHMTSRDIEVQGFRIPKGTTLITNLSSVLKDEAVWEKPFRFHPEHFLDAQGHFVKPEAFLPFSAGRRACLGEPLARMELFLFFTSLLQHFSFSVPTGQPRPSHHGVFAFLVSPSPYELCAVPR
Chain of Cytochrome P450 2C9 (Homo sapiens) (P11712 whole entry, looked up): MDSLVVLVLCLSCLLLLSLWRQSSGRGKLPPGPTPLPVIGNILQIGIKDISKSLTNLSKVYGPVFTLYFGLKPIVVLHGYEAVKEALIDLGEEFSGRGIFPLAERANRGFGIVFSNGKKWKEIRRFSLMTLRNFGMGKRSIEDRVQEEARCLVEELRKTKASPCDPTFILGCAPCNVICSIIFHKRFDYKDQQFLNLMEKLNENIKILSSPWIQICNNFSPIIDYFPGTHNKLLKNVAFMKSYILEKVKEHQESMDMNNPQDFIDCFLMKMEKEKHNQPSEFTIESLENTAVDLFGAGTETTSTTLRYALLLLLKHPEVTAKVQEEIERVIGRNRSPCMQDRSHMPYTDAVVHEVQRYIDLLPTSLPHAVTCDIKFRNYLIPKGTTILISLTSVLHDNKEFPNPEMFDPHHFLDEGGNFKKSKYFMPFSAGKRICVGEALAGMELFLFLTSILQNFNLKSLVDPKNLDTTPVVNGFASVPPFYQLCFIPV
Chain of Nuclear receptor subfamily 1 group I member 2 (Homo sapiens) (O75469 whole entry, looked up): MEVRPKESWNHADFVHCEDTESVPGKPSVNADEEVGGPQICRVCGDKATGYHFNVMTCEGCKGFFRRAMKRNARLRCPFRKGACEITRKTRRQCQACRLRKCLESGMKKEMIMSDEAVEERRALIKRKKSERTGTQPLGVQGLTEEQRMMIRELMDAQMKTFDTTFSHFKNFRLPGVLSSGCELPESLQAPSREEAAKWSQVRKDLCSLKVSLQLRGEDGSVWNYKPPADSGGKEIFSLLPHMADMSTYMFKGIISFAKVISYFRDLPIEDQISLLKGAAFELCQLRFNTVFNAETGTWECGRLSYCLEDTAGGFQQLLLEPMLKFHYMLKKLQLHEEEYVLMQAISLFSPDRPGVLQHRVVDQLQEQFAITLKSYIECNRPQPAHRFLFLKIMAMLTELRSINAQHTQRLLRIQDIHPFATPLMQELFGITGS
Chain of Thyrotropin-releasing hormone receptor (Homo sapiens) (P34981 whole entry, looked up): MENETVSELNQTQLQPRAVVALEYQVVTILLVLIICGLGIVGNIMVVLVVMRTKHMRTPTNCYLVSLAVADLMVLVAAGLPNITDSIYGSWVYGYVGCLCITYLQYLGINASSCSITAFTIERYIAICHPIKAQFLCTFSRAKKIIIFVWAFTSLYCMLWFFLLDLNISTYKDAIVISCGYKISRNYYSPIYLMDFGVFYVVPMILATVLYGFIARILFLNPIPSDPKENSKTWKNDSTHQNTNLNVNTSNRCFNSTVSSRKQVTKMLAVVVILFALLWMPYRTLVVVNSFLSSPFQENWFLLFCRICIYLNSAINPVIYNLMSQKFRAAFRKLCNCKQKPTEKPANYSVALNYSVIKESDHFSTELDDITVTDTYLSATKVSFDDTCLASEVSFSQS

For `CC(C)(c1ccccc1)c1ccc(Nc2ccc(C(C)(C)c3ccccc3)cc2)cc1`, the Potency entry in assay [1], in [2], in assay [4], in [5], in [6] and in assay [7] was “inactive” throughout. Further, the Potency entry in assay [8], in assay [9], in [10], in assay [11] and in assay [12] was “inactive” in each case. In addition, the compound was classed as inactive in [3]. Besides, the Potency in assay [13] is 3.55 µM (active) and 5.64 µM (active).
Take `O=C(O)c1cccc(C(=O)O)c1`: the Potency result in [14], in assay [15], in assay [2], in assay [4], in assay [5] and in assay [6] was “inactive” in each case. Also, the Potency entry in assay [7], in [16], in assay [8], in assay [9], in [10] and in assay [11] was “inactive” in each case. Also, the Potency entry in assay [12] and in [13] was “inactive” in each case. For the same compound, the outcome in assay [3] was inactive.
Turning to `CNCCC(Oc1ccc(C(F)(F)F)cc1)c1ccccc1` (centres undefined), the Potency was 60.3 µM (active) and 29.8 µM (active) in assay [14]; 30.2 µM (active) and 13.3 µM (active) in [15]; 24 µM (active) and 26.6 µM (active) in assay [6]; 26.9 µM (active) in [7]; 67.7 µM (active) and 29.8 µM (active) in [16]; 60.3 µM (active) in assay [9]. Also, the Potency entry in assay [2], in [4] and in assay [5] was “inactive” throughout. Besides, the outcome in assay [3] was inactive.
Regarding `CN1C(=O)c2ccc([N+](=O)[O-])cc2C1=O`, the Potency result in [14], in [15], in assay [1], in [2], in [4] and in assay [5] was “inactive” each time. Besides, the Potency result in [7], in assay [8] and in assay [9] was “inactive” in each case. For the same compound, the result in [3] was inactive. Besides, the Potency in [12] was 70.9 µM (active).
